# Screening results from PubChem BioAssay.
# Sampled rows, rich in hits. Any-hit rate of the full collection: about 21%.
# Shiga toxin inh = inhibitors of Shiga toxin in Vero cells | inhibition, % at 38.7 µM | AID 2315 | Vero cells, Shiga toxin protein synthesis inhibition reporter | hit rate 9.2% among 290,000; in the data active = inhibition mostly above about 28%, no sharp cut-off; inactive = mostly below about 43%; note: 0% is about no effect
# Pf growth 48h = inhibits P. falciparum growth in the first generation, 48 h | P. falciparum luciferase growth in erythrocytes, 48 h | Potency, µM (top dose mostly 28.7 µM), inactives show at the highest dose activity change, negative = inhibition, usual class: inhibitors | hit rate 5.9% among 310,000 | AID 504832; note: potency is the fitted concentration of half-maximal effect; % is set by controls: 0 for no effect and ±100 for the full control effect
#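 Compounds are pin-transferred into medium, infected erythrocytes (2% hematocrit, 0.1% parasitemia final) are added, and plates sit one parasite generation at 37 C in 5% CO2. Detection reagent is then added and luminescence measured.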
# CHX counter = affects cycloheximide protein synthesis inhibition readout, counter-screen | hit rate 12% among 300,000 | cell reporter, cycloheximide protein synthesis inhibition counterscreen | AID 2314 | max response, %; in the data active = max response mostly above about 13%, no sharp cut-off; inactive = mostly below about 14%; note: read at 38.3 µM for the half of the compounds with a filed dose; 0% is about no effect
# Pf growth 96h = P. falciparum growth inhibition at 96 hours. P. falciparum luciferase reporter growth, 96 h. Potency, µM (titrated, usually from 28.7 µM), without a hit: top-dose activity change, negative = inhibition, actives largely listed as inhibitors. hit rate 6.9% among 320,000. AID 504834; note: potency is the fitted concentration of half-maximal effect; % is set by controls: 0 for no effect and ±100 for the full control effect
#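 Cell-based qHTS: luciferase-tagged P. falciparum in erythrocytes (2% hematocrit, 0.05% parasitemia final) incubated with compounds for 96 hours, 37 C, 5% CO2; luciferase detection reagent then added and luminescence measured.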
# Starred values were filed as active, the others as inactive; i = inactive; ? = inconclusive; nt = no result given; [ ] = another dose, or the depositor's remark. Unless noted, calls come from the whole dose curve; as a rule, active = well fitted inhibition curve with a large enough effect; inconclusive = small, poorly fitted or top-dose-only effect, or another doubt; inactive = no such curve, though single readings can be large or run the other way.
SMILES,Shiga toxin inh,Pf growth 48h,CHX counter,Pf growth 96h
COc1ccc(C(=O)C2CCCN(C(=O)CSC)C2)cc1OC (stereo not drawn),-3,19%,-1,13µM*
O=C(Cn1cc(C(F)(F)F)ccc1=O)N/N=C/c1ccccc1,-9,18%,-1,25%
COc1ccc(C2CC(c3ccc(C)cc3)=NN2C(=O)c2ccccc2)cc1 (stereo not drawn),-6,?,2,?
Oc1ccc(Cl)cc1CNCC1CCCCC1,nt,1.9µM*,nt,12µM*
O=C(NC1CCCCCC1)C1CC(=O)N(c2ccc(Cl)cc2)C1 (stereo not drawn),2,-6%,-6,7%
CCOC(=O)c1sc2nc(C)nc(NC3CCC(O)CC3)c2c1C (stereo not drawn),-12,27%,-1,20%
O=C(NCc1ccco1)C1CCN(S(=O)(=O)c2ccccc2C(F)(F)F)CC1,nt,10µM*,nt,?
O=[N+]([O-])c1ccccc1CSc1ccccn1,53*,50%,11,23%
N#Cc1cccc(Cn2nnc(-c3ccccc3)n2)c1,21,6%,13*,nt
C/C=C(\C)C(=O)N[C@@H](c1ccccc1)[C@@H](O)C(=O)O[C@H]1C[C@@]2(O)[C@@H](OC(=O)c3ccccc3)C3[C@](C)(C(=O)[C@H](OC(C)=O)C(=C1C)C2(C)C)[C@H](O)C[C@H]1OC[C@@]31OC(C)=O (stereo partly drawn),-4,?,3,?
Cc1ccc(C2=N/C(=C\c3c(C)nn(-c4ccccc4)c3N3CCCC3)C(=O)O2)cc1,-5,7%,-2,39%
CCCCn1c(N)c(C(=O)NCCN2CCOCC2)c2nc3ccccc3nc21,-13,?,-2,8%
COc1cccc(N(C(=O)c2ccco2)C(C(=O)NC2CCCC2)c2ccc(N(C)C)cc2)c1 (stereo not drawn),17,0%,20*,16%
COC(=O)c1ccc(NC(=O)CCc2nnc3ccc(N4CCC5(CC4)OCCO5)nn23)cc1,-7,-19%,-3,-10%
O=C(NCCN1CCN(C(=O)NC2CCCCC2)CC1)NC1CCCCC1,14,24%,1,13µM*
Cc1cccc(Nc2nc(-c3ccc(F)c(C)c3)cs2)n1,113*,11%,49*,10%
O=C(CSc1cccc[n+]1[O-])Nc1ccc2c(c1)OCO2,13,-12%,5,-32%[5.75 µM]
COc1cc(NC(=O)c2cccc([N+](=O)[O-])c2C)ccc1NC(=O)c1ccco1,72*,24%,19*,0%
O=C(O)c1sc2cc(C(F)(F)F)cnc2c1-c1ccccn1,-4,349%,-2,?
Nc1cccn2c(-c3ccc(Cl)cc3)cnc12,197*,234%,47*,207%
Cn1c(COc2ccccc2)nnc1SCC(=O)NC1CCCC1,-17,3%,-4,21%
COc1ccc2[nH]c(C)c(CCNC(=S)Nc3ccccc3OC)c2c1,-15,-2%,5,-11%
CCC(=O)Nc1ccc(NC(=O)c2oc3ccccc3c2C)cc1,24,88%,10*,?
CCc1ccccc1N(C(=O)c1snc(C(N)=O)c1N)C(C(=O)NCC1CCCO1)c1ccc(C)o1 (stereo not drawn),-4,?,-2,9.3µM*
CCOC(=O)N1CCC(NCCNC(=O)c2cccc(F)c2)CC1,nt,4%,nt,37%
SMILES,Shiga toxin inh,Pf growth 48h,CHX counter,Pf growth 96h
C=CCc1c(C)nc2c(OC)cccc2c1Cl,34,9%,14*,?
CCN1CCN(C(=O)/C=C/c2ccc(OC)cc2)CC1,11,?,2,3%
CCOc1ccc2nc(NC(=O)CCC(=O)c3cccs3)sc2c1,87*,125%,30*,nt
O=C(Nc1cc(Br)ccc1O)C1CC(c2ccccc2Cl)=NO1 (stereo not drawn),-2,-10%,-2,?
COc1c(Cl)cc(Cl)cc1CNCCO,-6,-5%,9,71%
CC1CN(S(=O)(=O)c2cccc(C(=O)NCc3ccco3)c2)CC(C)O1 (stereo not drawn),nt,-1%,nt,?
[O-]/[N+](=C\c1ccco1)c1ccc(Cl)cc1,82*,?,61*,?
CCCN(Cc1nnc(-c2ccccc2Cl)o1)C(=O)c1oc2ccccc2c1C,nt,9.3µM*,nt,9.3µM*
O=C(N/C(=C\c1ccc(Br)cc1)C(=O)N1CCCC1)c1ccccc1F,14,10%,-1,?
CCCOc1ccc(C(C)=O)cc1CSc1nc(O)cc(=O)[nH]1,2,nt,9,0.93µM*
C=CCNc1nc2c(c(=O)[nH]c(=O)n2C)n1Cc1cccc(C)c1,-10,10%,0,0%
Cc1ccccc1CC1(CO)CCCN(C(=O)c2ccccc2N(C)C)C1 (stereo not drawn),-11,?,-4,0.93µM*
Cc1ccc(-c2nc(N)c3c(-c4ccc(C)cc4)nn(C(C)(C)C)c3n2)cc1,7,-17%,6,?
CC(=O)/C(C=Nc1noc(C)c1Br)=C(\C)O,-15,2%,-1,2%
O[C@@H](CNC[C@H](O)c1ccccc1)c1ccccc1,-4,9.3µM*,2,9.3µM*
Cc1noc(C)c1COC(=O)CCOc1ccccc1,33,-8%,2,-11%
COc1cc(C(CC(=O)N2CCOCC2)c2c(OC)cc(OC)c3ccc(=O)oc23)cc(OC)c1OC (stereo not drawn),21,?,-4,?
NC(=O)c1ccccc1NC(=O)Nc1cccc2ccccc12,15,?,36*,-7%
OC[C@@H]1O[C@](CO)(O[C@H]2O[C@H](CO)[C@@H](O)[C@H](O)[C@H]2O)[C@H](O)[C@H]1O,nt,-6%,nt,-7%
CSc1ccccc1NC(=O)CSc1nnc(COc2ccccc2)o1,11,6%,-4,?
CC(C)OC(=O)c1cc(C(=O)c2cc(F)ccc2O)coc1=N,20,nt,6,?
Cc1ccnc(N/C=C/C(=O)c2ccc(Br)cc2)c1,110*,58%,49*,122%
O=[N+]([O-])c1cc(-c2cnc3ccccc3n2)ccc1Oc1ccc(Br)cc1,111*,32%,29*,62%
CCn1c(SCC(=O)Nc2ccc(S(N)(=O)=O)cc2)nnc1-c1cccc(OC)c1,-11,-2%,-4,-18%
COc1ccc2c(Cl)c(C(=O)N/N=C3\CCCC(=O)C3)sc2c1,47*,?,14,?
SMILES,Shiga toxin inh,Pf growth 48h,CHX counter,Pf growth 96h
O=C1CCCN1Cc1ccccc1,7,19%,-2,41%
COc1ccc(NC(=O)COC(=O)C2CC2)c(OC)c1,nt,22%,nt,8%
C/C(CC(=O)Nc1ccccc1Br)=N\NC(=O)C(=O)N1CCCC1,-4,9%,8,10µM*
Cc1cccc(NC(=S)c2nc3ccccc3s2)c1,86*,217%,28*,85%
COC(=O)c1sccc1NC(=S)N1CCN(c2ccccc2F)CC1,-13,23%,-1,-8%
C[n+]1c(/C=C/c2ccc3c(c2)OCO3)ccc2ccccc21,95*,429%,51*,-18%
COc1ccccc1C(=O)Nc1ccccc1N1CCN(C(=O)c2ccc(Cl)cc2)CC1,-5,8.3µM*,1,?
CCC(=O)N1c2ccc(S(=O)(=O)NC3CCCCC3)cc2CC1C (stereo not drawn),13,0%,31*,10µM*
COc1nc(N)nc(N)c1NS(=O)(=O)c1ccc(C)cc1,-24,1%,-2,14%
CCOC(=O)c1c(SCC(=O)Nc2nccs2)nc(C)c(C)c1C,36*,48%,26*,?
